Records with an inconclusive call do not appear. Entries that show only a call come without a potency. Calls of active or inactive are those of the source. Unless noted, calls come from the whole dose curve; as a rule, active = well fitted curve in the direction sought with a large enough effect in the repeat runs; inconclusive = weak or mixed curves; inactive = no such curve, though single readings can be large; an effect the other way counts as inactive or inconclusive.
What was measured:
[1] = qHTS assay to test for compound auto fluorescence at 535 nm (green) in HEK293 cells (AID 720680)
[2] = qHTS assay to test for compound auto fluorescence at 460 nm (blue) in HEK293 cell free culture (AID 720681)
Procedure, shortened: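 Blue fluorescence (Ex 405/Em 460 nm, triamterene-equivalent) was read immediately after pin transfer of compound or DMSO into medium (DMEM, 10% FBS) without cells.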

[3] = qHTS assay to test for compound auto fluorescence at 535 nm (green) in HEK293 cell free culture (AID 720682)
Procedure, shortened: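 Each library compound, or DMSO control, is added by pintool to medium alone, comprising DMEM and 10% FBS. Emission at 535 nm following 485 nm excitation is quantified against fluorescein.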

[4] = qHTS assay to test for compound auto fluorescence at 590 nm (red) in HepG2 cell free culture (AID 720684)
Procedure, shortened: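 Plate contents were MEM with 10% FBS plus test compound or DMSO, no cells. Fluorescence was recorded with 540 nm excitation and 590 nm emission.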

[5] = qHTS assay to test for compound auto fluorescence at 460 nm (blue) in HepG2 cell free culture (AID 720685)
Procedure, shortened: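 Compound (23 nL) or DMSO pinned into cell-free MEM with 10% FBS; blue fluorescence read at 405/460 nm excitation/emission, expressed as auto-fluorescence equivalency to triamterene.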

[6] = qHTS assay to test for compound auto fluorescence at 535 nm (green) in HepG2 cell free culture (AID 720686)
[7] = qHTS assay to test for compound auto fluorescence at 460 nm (blue) in HepG2 cells (AID 720687)
Procedure, shortened: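 Blue-channel autofluorescence (Ex/Em 405/460 nm, triamterene-equivalent) was measured after 1 hr compound exposure at 37 C, 5% CO2. Cells were HepG2, plated overnight at 37 C in MEM plus 10% FBS.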

[8] = target: Glucocorticoid receptor (Homo sapiens) (UniProt P04150); test: qHTS assay to identify small molecule agonists of the glucocorticoid receptor (GR) signaling pathway (AID 720691; active = well fitted activation curve with a large enough effect in the signal ratio in the repeat runs, not every such curve was filed as active; the % refers to the signal ratio); details: GR-bla HeLa, beta-lactamase reporter ratio, 18 h; activation: at 62.4 µM (top of the series)
Glucocorticoid receptor (Homo sapiens), sequence (P04150 whole entry, looked up): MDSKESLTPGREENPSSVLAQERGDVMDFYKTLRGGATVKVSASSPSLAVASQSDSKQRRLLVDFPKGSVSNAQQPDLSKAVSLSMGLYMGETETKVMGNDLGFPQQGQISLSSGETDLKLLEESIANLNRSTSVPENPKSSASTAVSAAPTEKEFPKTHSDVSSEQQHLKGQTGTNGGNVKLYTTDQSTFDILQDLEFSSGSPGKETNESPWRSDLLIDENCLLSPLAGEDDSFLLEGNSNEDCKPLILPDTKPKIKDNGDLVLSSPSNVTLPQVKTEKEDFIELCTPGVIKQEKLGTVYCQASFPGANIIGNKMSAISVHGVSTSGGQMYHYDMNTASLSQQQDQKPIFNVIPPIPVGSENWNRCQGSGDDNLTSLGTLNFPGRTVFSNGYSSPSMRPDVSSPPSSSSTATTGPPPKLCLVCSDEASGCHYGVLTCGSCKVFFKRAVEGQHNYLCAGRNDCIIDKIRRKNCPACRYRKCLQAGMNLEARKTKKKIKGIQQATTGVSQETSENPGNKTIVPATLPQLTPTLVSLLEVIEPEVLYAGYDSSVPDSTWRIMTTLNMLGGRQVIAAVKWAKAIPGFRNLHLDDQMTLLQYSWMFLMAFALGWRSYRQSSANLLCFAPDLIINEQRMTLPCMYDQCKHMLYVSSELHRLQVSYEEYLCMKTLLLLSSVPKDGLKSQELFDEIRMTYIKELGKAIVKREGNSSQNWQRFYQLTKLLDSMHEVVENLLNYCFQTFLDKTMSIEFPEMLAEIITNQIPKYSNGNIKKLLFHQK
Procedure, shortened: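 GR-bla HeLa cells carrying a GRE-driven beta-lactamase reporter, exposed to compounds for 18 h at 37 C. Reporter activation read as fluorescence after 2 h with LiveBLAzer B/G FRET substrate at room temperature.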

[9] = target: Glucocorticoid receptor (Homo sapiens) (UniProt P04150); test: qHTS assay to identify small molecule antagonists of the glucocorticoid receptor (GR) signaling pathway (AID 720692; active = well fitted inhibition curve with a large enough effect in the signal ratio in the repeat runs, not every such curve was filed as active; the % refers to the signal ratio; note: potency is the fitted concentration of half-maximal effect)
Procedure, shortened: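 GR-bla HeLa cells carrying a GRE-driven beta-lactamase reporter received compound after 4 h plating, then dexamethasone (5 nM final). After 18 h at 37C, the FRET substrate was loaded for 2 h at room temperature and fluorescence read.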

[10] = qHTS assay to identify small molecule antagonists of the glucocorticoid receptor (GR) signaling pathway - cell viability counter screen (AID 720693); note: nearly all actives have a fitted effect of over 55% in size
[11] = qHTS assay for identifying genotoxic compounds that show differential cytotoxicity against isogenic chicken DT40 cell lines with known DNA damage response pathways - Rev3 mutant cell line (AID 743014); note: nearly all actives have a fitted effect of over 55% in size; note: potency is the fitted concentration of half-maximal effect
[12] = qHTS assay for identifying genotoxic compounds that show differential cytotoxicity against isogenic chicken DT40 cell lines with known DNA damage response pathways - Rad54/Ku70 mutant cell line (AID 743015); note: nearly all actives have a fitted effect of over 60% in size; note: potency is the fitted concentration of half-maximal effect
[13] = qHTS assay to identify small molecule antagonists of the androgen receptor (AR) signaling pathway - cell viability counter screen (AID 743033; note: nearly all actives have a fitted effect of over 45% in size)
[14] = qHTS assay to identify small molecule antagonists of the androgen receptor (AR) signaling pathway using the MDA cell line - cell viability counter screen (AID 743041; note: nearly all actives have a fitted effect of over 45% in size)
Procedure, shortened: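 R1881-driven MDA-kb2 AR-luc cells, 3,000/well, were dosed with library compounds for 16 h; cell health came from CellTiter-Fluor fluorescence in the reporter wells.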

[15] = qHTS assay to identify small molecule antagonists of the thyroid receptor (TR) signaling pathway - cell viability counter screen (AID 743064); note: nearly all actives have a fitted effect of over 50% in size; note: potency is the fitted concentration of half-maximal effect
Procedure, shortened: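 CellTiter-Fluor readout, 30 min at 37 °C/5% CO2, following 23.5 h incubation of GH3.TRE-Luc cells with test compound and 1 nM T3 (final).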

[16] = qHTS assay for identifying genotoxic compounds that show differential cytotoxicity against isogenic chicken DT40 cell lines with known DNA damage response pathways - wild type cell line (AID 743012); note: nearly all actives have a fitted effect of over 60% in size; note: potency is the fitted concentration of half-maximal effect
Procedure, shortened: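 Wild-type DT40 cells (300/well) exposed to compounds for 40 hours at 37 C/5% CO2. Viability read by CellTiter-Glo luminescence after 30 min at room temperature.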

[17] = target: Androgen receptor (Homo sapiens) (UniProt P10275); test: qHTS assay to identify small molecule antagonists of the androgen receptor (AR) signaling pathway (AID 743035; active = well fitted inhibition curve with a large enough effect in the signal ratio in the repeat runs, not every such curve was filed as active; the % refers to the signal ratio; note: potency is the fitted concentration of half-maximal effect)
Androgen receptor (Homo sapiens), sequence (P10275 whole entry, looked up): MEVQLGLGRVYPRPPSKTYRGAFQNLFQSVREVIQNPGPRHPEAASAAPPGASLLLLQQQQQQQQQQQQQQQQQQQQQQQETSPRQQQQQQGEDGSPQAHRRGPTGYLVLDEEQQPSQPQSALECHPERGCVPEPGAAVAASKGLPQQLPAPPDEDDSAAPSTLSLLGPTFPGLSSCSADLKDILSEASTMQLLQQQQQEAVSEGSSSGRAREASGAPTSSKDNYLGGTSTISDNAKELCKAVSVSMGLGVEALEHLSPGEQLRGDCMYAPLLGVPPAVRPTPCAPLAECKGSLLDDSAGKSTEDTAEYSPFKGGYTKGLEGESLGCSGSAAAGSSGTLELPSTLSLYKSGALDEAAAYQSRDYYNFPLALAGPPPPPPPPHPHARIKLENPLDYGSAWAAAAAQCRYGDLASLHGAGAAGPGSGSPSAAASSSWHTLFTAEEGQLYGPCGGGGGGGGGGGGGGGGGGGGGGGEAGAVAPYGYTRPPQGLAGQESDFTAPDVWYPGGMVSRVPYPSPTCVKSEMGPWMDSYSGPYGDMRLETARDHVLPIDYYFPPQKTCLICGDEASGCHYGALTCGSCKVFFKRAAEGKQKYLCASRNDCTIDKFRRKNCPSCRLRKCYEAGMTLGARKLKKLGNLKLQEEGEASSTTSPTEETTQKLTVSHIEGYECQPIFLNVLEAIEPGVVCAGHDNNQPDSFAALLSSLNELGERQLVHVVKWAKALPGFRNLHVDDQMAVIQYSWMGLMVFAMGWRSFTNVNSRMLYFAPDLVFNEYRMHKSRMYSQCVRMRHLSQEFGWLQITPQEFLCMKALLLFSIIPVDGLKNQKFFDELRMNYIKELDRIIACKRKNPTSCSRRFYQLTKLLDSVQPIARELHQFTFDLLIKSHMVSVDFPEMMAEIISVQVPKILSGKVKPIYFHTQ
Procedure, shortened: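 HEK293 cells stably carrying UAS-beta-lactamase reporter, 2,000/well, given compounds plus R1881 agonist and incubated 16 h at 37C. LiveBLAzer B/G FRET substrate then added for 2 h at room temperature before fluorescence reading.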

[18] = target: Androgen receptor (Homo sapiens) (UniProt P10275); test: qHTS assay to identify small molecule agonists of the androgen receptor (AR) signaling pathway using the MDA cell line (AID 743040; note: nearly all actives have a fitted effect of over 20% in size)
Procedure, shortened: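 After a 5 h incubation at 37C and 0% CO2, MDA-kb2 reporter cells were dosed with compounds in DMSO and kept 16 h under the same conditions. Luciferase activity was then read as luminescence with ONE-Glo.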

[19] = target: Androgen receptor (Homo sapiens) (UniProt P10275); test: qHTS assay to identify small molecule antagonists of the androgen receptor (AR) signaling pathway using the MDA cell line (AID 743042; note: nearly all actives have a fitted effect of over 55% in size; note: potency is the fitted concentration of half-maximal effect)
Procedure, shortened: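 Antagonist mode: compounds plus R1881 agonist added to MDA-kb2 AR-luc cells, incubated 16 h at 37C. Luciferase reporter luminescence quantified, with multiplexed CellTiter-Fluor readout for cell viability.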

Row | SMILES | outcome [1] | Potency [2] | outcome [3] | outcome [4] | Potency [5] | Potency [6] | Potency [7] | Potency [8] | Potency [9] | Potency [10] | Potency [11] | Potency [12] | Potency [13] | Potency [14] | Potency [15] | Potency [16] | Potency [17] | outcome [18] | Potency [19]
1 | CN(C)CCc1c[nH]c2ccccc12 | inactive | inactive | inactive | inactive | inactive | inactive | inactive | inactive | inactive | inactive | inactive | inactive | inactive | inactive | inactive | – | – | – | –
2 | CSC(C)(C)/C=N/O | inactive | inactive | inactive | inactive | inactive | inactive | inactive | inactive | inactive | inactive | inactive | – | inactive | inactive | inactive | inactive | – | – | –
3 | BrCC(Br)(Br)Br | inactive | inactive | inactive | inactive | inactive | inactive | inactive | – | – | inactive | – | – | inactive | inactive | inactive | – | inactive | inactive | inactive
4 | CCCN | inactive | inactive | inactive | inactive | inactive | inactive | inactive | – | – | inactive | inactive | inactive | inactive | inactive | inactive | inactive | – | – | –
5 | COP(=O)(OC)O/C(=C\Cl)c1cc(Cl)c(Cl)cc1Cl | inactive | inactive | inactive | inactive | inactive | inactive | inactive | – | – | inactive | 30.6 µM (active) | 17.2 µM (active) | – | inactive | – | 17.2 µM (active) | 21.9 µM (active) | inactive | 54.5 µM (active)
6 | CCOP(=O)(OCC)Oc1nc(Cl)c(Cl)cc1Cl | inactive | inactive | inactive | inactive | inactive | inactive | inactive | inactive | 27.4 µM (active) | inactive | – | 60.8 µM (active) | inactive | inactive | 60.8 µM (active) | – | – | inactive | inactive
7 | Oc1cc(Cl)cc(Cl)c1 | inactive | inactive | inactive | – | inactive | inactive | inactive | inactive | inactive | inactive | 61.8 µM (active) | 61.8 µM (active) | – | – | inactive | – | – | – | –
